Here are results for 28 compounds from PubChem BioAssay (Tox21).

Values joined by “and” are separate entries in the source; they are usually repeats but may differ in a detail not shown here. Equal values may be shown once. Results filed as inconclusive are left out. Where a structure was tested more than once in an assay, its records may differ in their call. Active and inactive are the calls of the source. Unless noted, calls come from the whole dose curve; as a rule, active = well fitted curve in the direction sought with a large enough effect in the repeat runs; inconclusive = weak or mixed curves; inactive = no such curve, though single readings can be large; an effect the other way counts as inactive or inconclusive.

A short description of test [1]: qHTS assay to identify small molecule agonists of the androgen receptor (AR) signaling pathway in the presence of an antagonist - cell viability counter screen (AID 1259379).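 For activity change, negative = cytotoxicity: MDA-kb2 human breast cancer cells carrying an MMTV luciferase reporter; series mostly up to about 92 µM.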 Note: nearly all actives have a fitted effect of over 25% in size. Note: potency is the fitted concentration of half-maximal effect. The procedure, abridged: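 Fluorescence from CellTiter-Fluor, added after 15 hr and read 1 hr later, gave cell viability. Cells were MDA-kb2 exposed to compounds (15 concentrations) in the presence of 3.0uM nilutamide at 37C, 0% CO2.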

The nature of test [2]: qHTS assay to identify small molecule agonists of the estrogen receptor beta (ER-beta) signaling pathway - cell viability counter screen (AID 1259380). Note: nearly all actives have a fitted effect of over 30% in size. Note: potency is the fitted concentration of half-maximal effect. In short, it runs like this:
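Same-well viability counter screen. Cells: ER-beta-UAS-bla HEK293T, plated 6 hr before compound, in 2% charcoal-stripped FBS. Compound exposure 16 hr, 37C; viability by CellTiter-Glo luminescence after 30 min at room temperature.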

Test [3] is described as follows: qHTS assay to identify small molecule antagonists of the estrogen receptor beta (ER-beta) signaling pathway - cell viability counter screen (AID 1259382).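 For activity change, negative = cytotoxicity: HEK293T cells carrying ER-beta-UAS-bla reporter stimulated with estradiol; series mostly up to about 92 µM.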 Note: nearly all actives have a fitted effect of over 55% in size. Note: potency is the fitted concentration of half-maximal effect. The procedure, abridged: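 Following a 6 hr plating period, HEK293T cells carrying a UAS-driven beta-lactamase reporter under ER-beta control received compounds and 1nM E2 (final). After 16 hr at 37C and 2 hr substrate loading, CellTiter-Glo luminescence indicated viability.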

For test [4], the target named is Estrogen receptor (Homo sapiens) (UniProt P03372). Nature of the test: qHTS assay to identify small molecule agonists of the estrogen receptor alpha (ER-alpha) signaling pathway in the presence of an antagonist (AID 1259383; calls by dose curve; note: top concentration of the series differs between compounds; nearly all actives have a fitted effect of over 15% in size). The procedure, abridged: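 Cells are hormone-deprived for 5 days (charcoal-stripped FBS, no phenol red), plated for 24hr, spiked with 10.0nM ICI-182,780, then dosed at 15 concentrations. After 22hr at 37C, ONE-Glo luminescence reports ERE-luciferase activity.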
Estrogen receptor (Homo sapiens), sequence (P03372 whole entry, looked up): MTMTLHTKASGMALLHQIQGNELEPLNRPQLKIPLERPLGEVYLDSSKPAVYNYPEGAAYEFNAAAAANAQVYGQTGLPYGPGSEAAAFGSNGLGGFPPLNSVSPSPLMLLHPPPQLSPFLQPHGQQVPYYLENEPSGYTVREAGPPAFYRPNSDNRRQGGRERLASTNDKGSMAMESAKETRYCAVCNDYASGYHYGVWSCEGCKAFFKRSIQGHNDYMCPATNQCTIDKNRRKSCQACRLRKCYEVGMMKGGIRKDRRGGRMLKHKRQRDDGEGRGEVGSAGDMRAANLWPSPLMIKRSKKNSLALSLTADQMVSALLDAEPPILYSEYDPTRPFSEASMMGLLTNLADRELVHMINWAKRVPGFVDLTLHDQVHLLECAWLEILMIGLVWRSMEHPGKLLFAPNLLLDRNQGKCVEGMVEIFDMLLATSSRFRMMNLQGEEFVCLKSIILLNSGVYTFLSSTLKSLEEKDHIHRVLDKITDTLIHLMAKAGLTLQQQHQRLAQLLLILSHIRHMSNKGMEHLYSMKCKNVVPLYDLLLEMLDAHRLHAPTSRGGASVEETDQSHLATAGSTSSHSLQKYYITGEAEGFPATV

The nature of test [5]: qHTS assay to identify small molecule agonists or antagonists of the thyroid stimulating hormone receptor (TSHR) signaling pathway - wild type cell line counter screen (AID 1259384; calls by dose curve). In short, it runs like this: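 Counter screen in untransfected Hek293: compounds (15-point titration, triplicate) plus phosphodiesterase inhibitor Ro20-1724 added after 18 h plating; 30 min RT. Intracellular cAMP via competitive d2/cryptate immunoassay, 1 h incubation.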

Test [6] deals with Thyrotropin receptor (Homo sapiens) (UniProt P16473). Nature of the test: qHTS assay to identify small molecule antagonists of the thyroid stimulating hormone receptor (TSHR) signaling pathway (AID 1259385; calls by dose curve; note: nearly all actives have a fitted effect of over 20% in size; note: potency is the fitted concentration of half-maximal effect). In short, it runs like this: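 Antagonist mode: compound-treated TSHR-expressing HEK293 cells were stimulated with 1.5 ng/mL TSH (final) in presence of Ro20-1724 for 30 min at RT. HTRF cAMP detection after 1 h; each compound tested at 15 concentrations, triplicate.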
Thyrotropin receptor (Homo sapiens), sequence (P16473 whole entry, looked up): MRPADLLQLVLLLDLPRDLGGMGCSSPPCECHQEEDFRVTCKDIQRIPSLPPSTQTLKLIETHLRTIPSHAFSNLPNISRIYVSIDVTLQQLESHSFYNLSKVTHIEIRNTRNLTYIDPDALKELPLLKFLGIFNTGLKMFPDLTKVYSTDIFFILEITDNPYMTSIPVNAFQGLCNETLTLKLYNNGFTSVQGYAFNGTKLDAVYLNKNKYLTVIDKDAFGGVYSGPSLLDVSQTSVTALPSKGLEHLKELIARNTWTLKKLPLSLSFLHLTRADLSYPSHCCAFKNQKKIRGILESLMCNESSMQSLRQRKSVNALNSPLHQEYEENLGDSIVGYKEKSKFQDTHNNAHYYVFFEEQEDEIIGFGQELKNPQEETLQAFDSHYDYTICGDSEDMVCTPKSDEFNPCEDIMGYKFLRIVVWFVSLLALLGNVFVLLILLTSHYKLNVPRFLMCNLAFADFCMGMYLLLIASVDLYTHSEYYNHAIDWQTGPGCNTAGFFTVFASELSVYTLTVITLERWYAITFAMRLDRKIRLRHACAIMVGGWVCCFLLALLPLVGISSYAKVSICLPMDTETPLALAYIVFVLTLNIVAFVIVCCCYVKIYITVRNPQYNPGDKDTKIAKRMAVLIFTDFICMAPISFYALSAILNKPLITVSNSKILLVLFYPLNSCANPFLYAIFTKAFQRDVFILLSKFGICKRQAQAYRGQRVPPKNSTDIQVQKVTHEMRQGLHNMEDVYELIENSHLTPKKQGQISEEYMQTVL

The nature of test [7]: qHTS assay to identify small molecule agonists of the estrogen receptor alpha (ER-alpha) signaling pathway in the presence of an antagonist - cell viability counter screen (AID 1259386). For activity change, negative = cytotoxicity: series mostly up to about 92 µM.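 Note: cells exposed to compounds for 22 h at 37 °C before the viability read; nearly all actives have a fitted effect of over 30% in size.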 Note: potency is the fitted concentration of half-maximal effect. The procedure, abridged: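 Cells are starved of estrogens for 5 days in charcoal-stripped serum, seeded for 24hr and co-treated with ICI-182,780 (10.0nM final) and test compounds. After 22hr at 37C, viability is read as CellTiter-Fluor fluorescence.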

Test [8] deals with Progesterone receptor (Homo sapiens) (UniProt P06401). Nature of the test: qHTS assay to identify small molecule agonists of the progesterone receptor (PR) signaling pathway (AID 1346784; calls by dose curve; note: nearly all actives have a fitted effect of over 30% in size). The procedure, abridged:
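Using charcoal-stripped serum (2%) to limit endogenous steroids, PR-UAS-bla HEK 293T cells received compounds for 16 hr at 37C after 6 hr plating; beta-lactamase FRET fluorescence was recorded following 2 hr substrate loading at room temperature.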

The target in test [9] is Androgen receptor (Homo sapiens) (UniProt P10275). Nature of the test: qHTS assay to identify small molecule agonists of the androgen receptor (AR) signaling pathway in the presence of an antagonist (AID 1259381; calls by dose curve; note: nearly all actives have a fitted effect of over 15% in size). In short, it runs like this: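 Cells are MDA-kb2 (human breast carcinoma, MMTV-luc, AR/GR responsive). Nilutamide is present at 3.0uM final throughout; compounds are added at 15 concentrations and incubated 16hr at 37C before ONE-Glo luminescence detection.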
Androgen receptor (Homo sapiens), sequence (P10275 whole entry, looked up): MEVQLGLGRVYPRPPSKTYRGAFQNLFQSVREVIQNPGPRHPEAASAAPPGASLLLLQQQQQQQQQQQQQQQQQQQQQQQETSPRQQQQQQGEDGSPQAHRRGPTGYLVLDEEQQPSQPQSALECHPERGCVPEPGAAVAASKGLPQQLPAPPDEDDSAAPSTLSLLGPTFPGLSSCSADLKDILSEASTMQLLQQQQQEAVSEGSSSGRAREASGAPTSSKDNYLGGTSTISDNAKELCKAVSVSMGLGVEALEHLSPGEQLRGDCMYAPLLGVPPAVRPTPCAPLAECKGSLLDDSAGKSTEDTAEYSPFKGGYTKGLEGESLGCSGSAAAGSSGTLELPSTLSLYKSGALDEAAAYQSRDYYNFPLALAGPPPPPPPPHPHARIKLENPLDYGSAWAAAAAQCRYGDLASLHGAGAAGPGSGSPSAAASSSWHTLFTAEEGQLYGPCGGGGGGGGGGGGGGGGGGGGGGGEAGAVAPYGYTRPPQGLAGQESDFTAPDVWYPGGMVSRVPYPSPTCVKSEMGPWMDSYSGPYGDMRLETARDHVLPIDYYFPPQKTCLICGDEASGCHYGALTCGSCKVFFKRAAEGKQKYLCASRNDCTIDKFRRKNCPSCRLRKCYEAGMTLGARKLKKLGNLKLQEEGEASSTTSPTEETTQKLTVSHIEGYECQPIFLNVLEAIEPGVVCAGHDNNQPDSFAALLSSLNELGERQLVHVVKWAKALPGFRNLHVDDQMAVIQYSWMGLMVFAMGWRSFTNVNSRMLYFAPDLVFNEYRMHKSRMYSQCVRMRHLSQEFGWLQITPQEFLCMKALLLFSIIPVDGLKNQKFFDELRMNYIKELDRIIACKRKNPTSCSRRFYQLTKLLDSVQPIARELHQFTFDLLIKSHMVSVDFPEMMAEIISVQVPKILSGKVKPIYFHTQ
% is set by controls: 0 for no effect and ±100 for the full control effect.

Progesterone receptor (Homo sapiens), sequence (P06401 whole entry, looked up): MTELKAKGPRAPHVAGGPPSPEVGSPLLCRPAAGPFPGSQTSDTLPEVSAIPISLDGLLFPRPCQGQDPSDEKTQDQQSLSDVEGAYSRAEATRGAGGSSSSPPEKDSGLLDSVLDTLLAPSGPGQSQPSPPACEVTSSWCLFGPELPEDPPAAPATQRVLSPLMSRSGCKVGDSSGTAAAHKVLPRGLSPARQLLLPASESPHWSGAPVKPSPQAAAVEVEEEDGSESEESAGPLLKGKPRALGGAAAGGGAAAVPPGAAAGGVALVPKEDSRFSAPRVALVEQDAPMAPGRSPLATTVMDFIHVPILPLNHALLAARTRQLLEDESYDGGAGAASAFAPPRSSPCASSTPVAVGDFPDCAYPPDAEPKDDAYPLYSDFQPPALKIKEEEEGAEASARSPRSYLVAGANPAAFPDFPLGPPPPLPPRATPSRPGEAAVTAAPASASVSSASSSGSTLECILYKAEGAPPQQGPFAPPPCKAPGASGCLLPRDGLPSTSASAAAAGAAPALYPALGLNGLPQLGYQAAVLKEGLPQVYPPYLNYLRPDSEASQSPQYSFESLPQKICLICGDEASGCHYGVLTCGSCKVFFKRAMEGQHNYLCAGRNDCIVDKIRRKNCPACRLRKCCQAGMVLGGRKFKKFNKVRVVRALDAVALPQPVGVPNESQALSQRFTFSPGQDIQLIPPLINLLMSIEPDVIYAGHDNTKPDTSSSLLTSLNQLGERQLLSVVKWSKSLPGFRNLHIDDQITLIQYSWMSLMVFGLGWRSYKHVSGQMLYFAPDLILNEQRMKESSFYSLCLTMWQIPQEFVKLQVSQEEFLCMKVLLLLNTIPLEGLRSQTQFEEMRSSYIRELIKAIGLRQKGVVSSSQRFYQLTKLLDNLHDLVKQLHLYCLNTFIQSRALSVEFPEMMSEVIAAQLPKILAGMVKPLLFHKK

With `ClC/C=C\CCl`, the Potency result in [1], in [2], in test [3], in test [4], in test [6] and in [7] was “inactive” in each case. Also, the result in [5] and in test [8] was inactive.
For `CCc1cccc(C)c1`, the Potency entry in test [1], in [2], in test [3], in test [4], in test [6] and in [7] was “inactive” in each case. The call in [5] and in test [8] was inactive.
Consider `CCN(CC)c1cccc(C)c1`, for which the Potency result in test [1], in test [2], in test [3], in test [4], in test [6] and in test [7] was “inactive” in each case. The compound was classed as inactive in test [5] and in test [8].
Regarding `CC(C)(C)CC(C)(C)c1ccccc1O`, the Potency result in [1] and in test [6] was “inactive” in each case. The values for the Potency in test [2], in test [3] and in [7] were 43.5 µM (active), 61.4 µM (active) and 61.4 µM (active), respectively. In test [5], the compound was classed as inactive.
Take `CCCCCCCCCCc1ccccc1`: the Potency entry in test [1], in test [2], in test [3], in test [4] and in test [7] was “inactive” in each case. For the same compound, the call in [8] was inactive.
Turning to `[O]=[Zr]`, the Potency result in [1], in test [2], in [3], in [6] and in test [7] was “inactive” in each case. Also, the compound was called inactive in test [5] and in [8].
`CCC(C)C(=O)OC` (configuration not stated): the Potency result in test [1], in test [2], in [3], in test [4], in [6] and in [7] was “inactive” each time. For the same compound, the result in test [5] and in test [8] was inactive.
As to `CCNc1nc(NC(C)CC)nc(OC)n1` (configuration not stated), the Potency result in [1], in [2], in test [3], in test [6] and in test [7] was “inactive” throughout. Besides, the compound was called inactive in [5] and in [8].
For the compound `Clc1nc2ccccc2s1`, the Potency result in test [1], in test [2], in [3], in [4], in test [6] and in test [7] was “inactive” each time. The compound was called inactive in [5] and in test [8].
On to `CCCCCCCCCCCCOC(=O)c1cc(O)c(O)c(O)c1`, for which the Potency in [1] is 68.3 µM (active) and 61.1 µM (active); in test [2], 34.2 µM (active) and 68.6 µM (active); in test [3] it was 68.3 µM (active) and 68.6 µM (active); in test [6], 68.3 µM (active) and inactive; in test [7], 60.9 µM (active). The compound was classed as inactive in [5].
Regarding `O=C1c2c(O)ccc([N+](=O)[O-])c2C(=O)c2c([N+](=O)[O-])ccc(O)c21`, the Potency in [1] is 27.1 µM (active); in test [2] it was 15.2 µM (active); in test [3], 17.1 µM (active); in test [7], 24.1 µM (active). The Potency entry in test [4] and in test [6] was “inactive” throughout.
Turning to `CCOC(=O)[C@@](C)(N)Cc1ccc(O)c(O)c1`, the Potency result in test [1], in test [2], in test [3], in test [4], in [6] and in test [7] was “inactive” throughout. For the same compound, the compound was called inactive in test [5] and in test [8].
`CNCC[C@H](Oc1cccc2ccccc12)c1cccs1`: the Potency in [1] is 29.8 µM (active); in test [2], 16.8 µM (active); in [3], 13.3 µM (active). The result in [5] and in [8] was inactive. Moreover, the Potency entry in [6] and in test [7] was “inactive” in each case.
In the case of `CCCCCCCCCCCCCCCC`, the Potency result in test [1], in [2], in [3], in test [4], in test [6] and in test [7] was “inactive” throughout. The outcome in test [5] and in test [8] was inactive.
With `CC1CCCNC1` (configuration not stated), the Potency entry in [1], in test [2], in test [3], in test [4], in test [6] and in [7] was “inactive” in each case. Also, the result in test [5] and in [8] was inactive.
`CCC(=O)CC(C)CC` (configuration not stated): the activity change, negative = cytotoxicity in [1] was 0.759% [at 0.35 µM] (inactive); in test [2], 3.56% [at 0.349 µM] (inactive); in test [3], 9.77% [at 0.349 µM] (inactive); in test [7] it was 1.18% [at 0.349 µM] (inactive). For the same compound, the activation was -1.38% [at 0.349 µM] (inactive) in test [4] and -0.264% [at 0.349 µM] (inactive) in test [8]. In addition, the cAMP activity change in test [5] was -1.63% [at 0.349 µM] (inactive). In addition, the activity change, negative = inhibition in test [6] was 1.62% [at 0.349 µM] (inactive).
On to `CC(C(O)c1ccccc1)N(C)CCOC(c1ccccc1)c1ccccc1` (configuration not stated), for which the Potency is 29.8 µM (active) in test [1], 29.8 µM (active) in test [2] and 18.8 µM (active) in [3]. Further, the Potency result in test [4] and in test [7] was “inactive” each time. Further, the outcome in [5] and in [8] was inactive.
Regarding `CC(COC(=O)c1ccccc1)OC(=O)c1ccccc1` (configuration not stated), the Potency entry in test [1], in test [2], in test [3], in [4], in test [6] and in [7] was “inactive” throughout. Besides, the outcome in test [5] and in test [8] was inactive.
As for `CCO[Si](C)(C)OCC`, the Potency entry in test [1], in test [2], in test [3], in test [4], in [6] and in test [7] was “inactive” throughout. Besides, the outcome in test [5] and in test [8] was inactive.
Regarding `CCCCCCCCCCCCCC[n+]1ccccc1`, the Potency in test [1] was 3.06 µM (active); in test [2], 30.6 µM (active); in test [3], 61.1 µM (active); in test [7] it was 54.5 µM (active). The result in test [5] was inactive. Besides, in test [6], the Potency entry is “inactive”.
Consider `CN1[C@@H]2CC[C@H]1CC(OC(=O)C(CO)c1ccccc1)C2` (some centres not stated), for which the Potency result in test [1], in test [3] and in [7] was “inactive” in each case. Further, the Potency in test [2] is 68.5 µM (active). In addition, the call in [8] was inactive.
Consider `NC1(c2ccc(-c3nc4ccn5c(=O)[nH]nc5c4cc3-c3ccccc3)cc2)CCC1`, for which the Potency is 16.8 µM (active) in [1], 1.19 µM (active) in test [2], 2.11 µM (active) in [3] and 29.8 µM (active) in test [6]. Besides, the call in test [5] and in test [8] was inactive.
For the compound `O=C1OC(OC(=O)c2cccnc2Nc2cccc(C(F)(F)F)c2)c2ccccc21` (configuration not stated), the Potency result in test [1], in test [9], in test [6] and in [7] was “inactive” each time. The compound was classed as inactive in test [5] and in test [8].
With `C=CCCCCCCC=C`, the Potency result in [1], in test [2], in [3] and in test [7] was “inactive” in each case. Further, the compound was classed as inactive in [8].
As for `O=C(O)CCn1c2c(c3ccccc31)C[C@H](NS(=O)(=O)c1ccc(F)cc1)CC2`, the Potency entry in test [1], in test [2], in test [3] and in test [7] was “inactive” in each case.
Turning to `Cc1ccc(N)cc1O`, the Potency result in test [1], in test [9] and in [4] was “inactive” throughout. Besides, in [5], the compound was called inactive.
On to `CN1[C@@H]2CC[C@@H]1CC(OC(=O)C(CO)c1ccccc1)C2` (some centres not stated), for which the Potency entry in test [1], in test [2], in [3] and in [7] was “inactive” each time. Also, the compound was classed as inactive in [8].
For the compound `CCCCCCCCCCCCCCCCCO`, the results for the activity change, negative = cytotoxicity in test [1], in [3] and in [7] were 1.97% [at 19 µM] (inactive), 3.37% [at 19 µM] (inactive) and 2.39% [at 19 µM] (inactive), respectively. Besides, the activation in [9] is -1.33% [at 19 µM] (inactive); in [4] it was -1.67% [at 19 µM] (inactive); in test [8], -3.68% [at 19 µM] (inactive).
